A selection: hits, their analogues and other compounds. The true share with any hit is near 6%.
Tau fibril ThT: inhibitors of human tau fibril formation, thioflavin T binding; P10636; recombinant tau K18 P301L, heparin-induced fibrillization, ThT fluorescence; Potency, µM (titrated, usually from 57.4 µM), for inactives: at the top dose activity, negative = inhibition, hits mostly inhibitors; 270,000 tested, 2.1% active; AID 1460; note: nearly all actives have a fitted effect of over 55% in size
Target sequence (P10636 561-689 P618L limits assumed): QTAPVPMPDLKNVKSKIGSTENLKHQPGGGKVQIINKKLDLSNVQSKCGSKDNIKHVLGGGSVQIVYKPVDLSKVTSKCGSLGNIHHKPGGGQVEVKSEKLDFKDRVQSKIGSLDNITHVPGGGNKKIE
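Aggregation was driven by heparin (20 uM final) acting on recombinant tau […] bearing P301L in 100 mM sodium acetate pH 7; fibrils were detected with Thioflavin T.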
Tau fluor counter: counter-screen for tau fibril formation inhibitors. AID 1463. tau K18 P301L Alexa594 fluorescence, heparin fibrillization. 280,000 tested, 0.93% active. Potency, µM (titrated, usually from 57.7 µM), for the others: at the top dose activity change, negative = decrease; note: nearly all actives have a fitted effect of over 55% in size
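Human tau K18 P301L (15 uM unlabeled, 0.24 uM Alexa 594-labeled) in 100 mM sodium acetate pH 7 with 20 uM heparin, 6 hr at 37 C. ThT 30 uM added, 1 hr ambient; Alexa 594 FP and total fluorescence read at 555/632 nm.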
PLK1 PBD inh: inhibitors of human PLK1 polo-box domain binding. P53350. AID 720504. 360,000 tested, 2.8% active. Potency, µM, without a hit: max response, negative = inhibition, hits mostly inhibitors. Plk1 PBD binding of FITC phosphopeptide, fluorescence polarization; note: series mostly up to about 57 µM; nearly all actives have a fitted effect of over 65% in size
Sfp inh: Sfp phosphopantetheinyl transferase inhibition | 310,000 tested, 3.5% active | Q9F4F7 | Potency, µM, for the others: largest response in the series, negative = inhibition, most hits filed as inhibitors | Biochemical Sfp PPTase activity, qHTS;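 note: the enzyme is Sfp with the accession as filed and its product quenches rhodamine fluorescence; 0% = enzyme reaction without inhibitor and -100% = no enzyme wells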
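Reaction rates are the 30-min fluorescence difference (ex 525, em 598 nm) in wells containing 15 nM Sfp, 5 uM rhodamine-CoA and 12.5 uM BHQ-2-YbbR at pH 7.6 with 10 mM MgCl2.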
Tau FP inhib: tau fibrillization inhibition (FP); P10636; K18 P301L tau heparin fibrillization, Alexa594 FP, 6 h; Potency, µM (highest dose often 57.7 µM), without a hit: top-dose activity, negative = inhibition, usual class: inhibitors; 280,000 tested, 0.39% active; note: nearly all actives have a fitted effect of over 55% in size
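Steps: dispense K18 P301L tau (15 uM plus 0.24 uM Alexa 594 tracer, final) in pH 7 sodium acetate; add compound; add heparin (20 uM final); incubate 6 hr, 37 C; add ThT (30 uM final); after 1 hr ambient, read FP.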
VDR inh: vitamin D3 receptor (human) inhibition; VDR-SRC2-3 peptide fluorescence polarization, 2 h; 400,000 tested, 0.93% active; Potency, µM, without a hit: max response, negative = inhibition, usual class: inhibitors; P11473
Target sequence (P11473 whole entry, looked up): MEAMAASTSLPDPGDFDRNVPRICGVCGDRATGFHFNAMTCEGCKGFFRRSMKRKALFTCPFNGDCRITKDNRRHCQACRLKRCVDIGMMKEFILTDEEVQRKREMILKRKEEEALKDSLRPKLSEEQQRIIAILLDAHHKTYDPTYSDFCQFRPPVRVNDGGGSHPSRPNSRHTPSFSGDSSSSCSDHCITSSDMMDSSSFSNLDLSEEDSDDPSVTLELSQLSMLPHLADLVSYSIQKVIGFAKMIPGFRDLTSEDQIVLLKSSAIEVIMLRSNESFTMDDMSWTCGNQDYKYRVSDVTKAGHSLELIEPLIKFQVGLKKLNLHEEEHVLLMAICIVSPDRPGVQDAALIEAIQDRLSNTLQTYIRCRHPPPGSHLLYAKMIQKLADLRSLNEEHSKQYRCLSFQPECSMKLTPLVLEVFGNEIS
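VDR–SRC2-3 interaction, FP format. Cmpds 23 nl via pintool, brief spin, 2 h ambient incubation.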
Active calls of the source: *; ! = not confirmed by another sample; [ ] = another dose, or the depositor's remark. Calls come from the whole dose curve; as a rule, active = well fitted curve in the direction sought with a large enough effect; inconclusive = small, poorly fitted or top-dose-only effect, or another doubt; inactive = no such curve, though single readings can be large; an effect the other way counts as inactive or inconclusive. Unless noted, % is set by controls: 0 for no effect and ±100 for the full control effect; potency is the fitted concentration of half-maximal effect.

How did CCn1c(C(=O)N2CCC(C(=O)N3CCN(c4cc(C)ccc4C)CC3)CC2)cc2sccc21 do in these assays?
Tau fibril ThT: inconclusive; Tau fluor counter: -12%; Tau FP inhib: 2%; VDR inh: 2%

How did O=C1NC(=S)NC1=Cc1ccc(O)cc1 do in these assays?
PLK1 PBD inh: 7%; VDR inh: 16%

Results for COc1ccc(Cl)cc1C=CC=Nc1ccccc1O ?
PLK1 PBD inh: -13%; VDR inh: 89µM*

What do the screens show for `COc1ccc(-c2c(-c3ccsc3)oc3c2C(O)CCC3)cn1` (centres undefined)?
PLK1 PBD inh: -4%

Results for Cc1cccc(NC(=O)C2CCN(S(=O)(=O)c3ccc4[nH]c5c(c4c3)CCCCC5)CC2)c1 ?
Tau fibril ThT: 7%; Tau fluor counter: inconclusive; Tau FP inhib: -4%; VDR inh: 3%

What do the screens show for `COc1cc(Cl)cc(C(c2c(C(=O)O)[nH]c3ccccc23)c2c(C(=O)O)[nH]c3ccccc23)c1O`?
PLK1 PBD inh: 24µM*; Sfp inh: 2%; VDR inh: inconclusive

What do the screens show for `O=c1[nH]c2ccc(NCc3ccc(-c4ccc(Cl)cc4)o3)cc2[nH]1`?
Tau fibril ThT: -19%; Tau fluor counter: -17%; Tau FP inhib: 6%; VDR inh: 17%

What do the screens show for `O=C(NCc1ccccc1)C(=O)Nc1c2c(nn1-c1ccccc1)CSC2`?
Tau fibril ThT: inconclusive; Tau fluor counter: 0%; Tau FP inhib: -10%; VDR inh: 25%

How did COc1ccc(/C=N\Nc2ccc([N+](=O)[O-])cc2[N+](=O)[O-])c(C(=O)O)c1OC do in these assays?
Tau fibril ThT: 14µM*; Tau fluor counter: -29%; PLK1 PBD inh: -3%; Sfp inh: 79µM*; Tau FP inhib: -7%; VDR inh: -16%

What do the screens show for `CC(CNCC1CCCO1)COc1cccc2ccccc12` (centres undefined)?
Tau fibril ThT: -4%; Tau fluor counter: -7%; PLK1 PBD inh: 1%; Sfp inh: -16%; Tau FP inhib: 1%; VDR inh: 4%

Results for O=C(CN1CCCC1)Nc1ccccc1Sc1ccc(Cl)cc1 ?
Tau fibril ThT: -11%; Tau fluor counter: -8%; PLK1 PBD inh: -3%; Sfp inh: 79µM*; Tau FP inhib: 2%; VDR inh: 0%

Results for O=C(O)CNC(=O)CC1S/C(=N/N=C/c2ccccc2O)NC1=O (centres undefined) ?
Tau fibril ThT: -6%; Tau fluor counter: 2%; PLK1 PBD inh: 24µM*; Sfp inh: 30%; Tau FP inhib: 0%; VDR inh: inconclusive

How did CCCCCCC(=O)N(O)C1CC(=O)N(c2ccc(Cl)cc2)C1=O (centres undefined) do in these assays?
Tau fibril ThT: -20%; Tau fluor counter: -10%; PLK1 PBD inh: inconclusive; Sfp inh: 25µM*; Tau FP inhib: 9%; VDR inh: inconclusive

How did COC(=O)c1cc2sc(Cl)cc2n1Cc1nc(-c2ccccc2)oc1C do in these assays?
Tau fibril ThT: -7%; Tau fluor counter: -9%; PLK1 PBD inh: -2%; Sfp inh: 79µM*; Tau FP inhib: -1%; VDR inh: 4%

How did CN1CCN(S(=O)(=O)c2ccc(NC(=S)NC(=O)c3ccc(Cl)cc3)cc2)CC1 do in these assays?
Tau fibril ThT: -16%; Tau fluor counter: -25%; PLK1 PBD inh: 19µM*; Sfp inh: 22µM*; Tau FP inhib: -2%; VDR inh: -16%

What do the screens show for `O=C(CN1C(=O)c2ccccc2S1(=O)=O)Nc1ccc(S(=O)(=O)N2CCCCC2)cc1`?
Tau fibril ThT: 7%; Tau fluor counter: -16%; PLK1 PBD inh: 24µM*; Sfp inh: 20%; Tau FP inhib: -8%; VDR inh: -16%

How did O=C(NCc1ccco1)c1cnn2c1NC(c1ccccc1)CC2C(F)(F)F (centres undefined) do in these assays?
Tau fibril ThT: 3%; Tau fluor counter: -1%; PLK1 PBD inh: -8%; Sfp inh: -14%; Tau FP inhib: -7%; VDR inh: -7%

How did O=[N+]([O-])c1ccc(O)c(/C=N/NC(=S)Nc2ccc(Cl)cc2Cl)c1 do in these assays?
Tau fluor counter: inconclusive; PLK1 PBD inh: inconclusive; Sfp inh: -20%; Tau FP inhib: 13%; VDR inh: 20%

How did COc1cccc(-n2nc(C(=O)O)c3ccccc3c2=O)c1 do in these assays?
Tau fibril ThT: -6%; Tau fluor counter: -4%; PLK1 PBD inh: 2%; Sfp inh: -25%; Tau FP inhib: -2%; VDR inh: -1%

What do the screens show for `O=C(CCN1C(=O)/C(=C/c2ccc(Cl)cc2)SC1=S)NC1C=CS(=O)(=O)C1` (centres undefined)?
PLK1 PBD inh: -20%; Sfp inh: -3%; VDR inh: -3%

How did COc1ccc(OC)c(C2CC(=O)c3c([nH]c(C(=O)OCc4ccc(C)cc4)c3C)C2)c1 (centres undefined) do in these assays?
Tau fibril ThT: inconclusive; Tau fluor counter: -21%; Tau FP inhib: -6%; VDR inh: -15%

Results for CCN(CC(=O)Nc1ccc(S(=O)(=O)N2CCCCC2)cc1)Cc1ccccc1 ?
PLK1 PBD inh: -9%; VDR inh: -5%

What do the screens show for `Cc1sc2nc(-c3ccccn3)[nH]c(=O)c2c1-c1ccccc1`?
Tau fibril ThT: 3%; Tau fluor counter: -1%; PLK1 PBD inh: 19µM*; Sfp inh: 18µM*; Tau FP inhib: 4%; VDR inh: inconclusive

What do the screens show for `CCc1ccc2occ(CC(=O)Nc3ccc(OC)c(Cl)c3)c2c1`?
Tau fibril ThT: inconclusive; Tau fluor counter: 25µM*[quencher]; Tau FP inhib: inconclusive; VDR inh: 9%

How did CCCNS(=O)(=O)c1ccc(CCC(=O)N2CCCCC2)cc1 do in these assays?
Tau fibril ThT: 4%; Tau fluor counter: 2%; PLK1 PBD inh: 24µM*; Sfp inh: 21%; Tau FP inhib: 3%; VDR inh: inconclusive

How did Nc1c(Cl)cc2c(c1Oc1ccccc1)C(=O)c1ccccc1C2=O do in these assays?
Tau fibril ThT: inconclusive; Tau fluor counter: 14µM*[quencher]; PLK1 PBD inh: 2%; Sfp inh: -7%; Tau FP inhib: 7%; VDR inh: 15%

How did Cc1ccc(-c2nn(C)c(=O)c3ccccc23)cc1CNC(=O)CSc1nc2ccccc2o1 do in these assays?
Tau fibril ThT: -9%; Tau fluor counter: -7%; PLK1 PBD inh: 27µM*!; Sfp inh: 2%; Tau FP inhib: -11%; VDR inh: -3%

What do the screens show for `COc1ccc(OC)c(NC(=O)CSc2nnc(-c3ccco3)n2-c2ccc(C(=O)O)cc2)c1`?
Tau fibril ThT: -6%; Tau fluor counter: -1%; PLK1 PBD inh: -12%; Sfp inh: 56µM*; Tau FP inhib: -3%; VDR inh: 5%
